Compound activity from PubChem.
VDR inhibitor – Inhibitors of the vitamin D receptor (VDR): qHTS; Vitamin D3 receptor (Homo sapiens), P11473; VDR-SRC2-3 peptide fluorescence polarization, 2 h; Potency, µM, for inactives: max response, negative = inhibition, hits mostly inhibitors; actives 0.93% (n = 400,000); AID 504847, 2011; further: potency means the concentration at half of the fitted maximal effect; on the % scale 0 is the no-effect control and ±100 the full control effect
Target sequence (P11473 whole entry, looked up): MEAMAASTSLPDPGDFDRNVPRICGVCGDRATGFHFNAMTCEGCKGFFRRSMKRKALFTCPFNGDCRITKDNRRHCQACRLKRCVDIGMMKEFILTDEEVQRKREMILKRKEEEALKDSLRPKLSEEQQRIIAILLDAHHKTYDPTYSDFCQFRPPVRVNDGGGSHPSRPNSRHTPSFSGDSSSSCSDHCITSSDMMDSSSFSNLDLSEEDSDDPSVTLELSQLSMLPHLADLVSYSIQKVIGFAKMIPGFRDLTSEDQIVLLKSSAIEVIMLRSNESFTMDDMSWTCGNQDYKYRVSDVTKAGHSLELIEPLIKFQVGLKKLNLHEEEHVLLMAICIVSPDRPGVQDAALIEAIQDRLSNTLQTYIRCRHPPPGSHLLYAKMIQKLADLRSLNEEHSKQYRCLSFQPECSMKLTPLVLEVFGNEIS
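FP read-out; VDR + SRC2-3 coactivator peptide; 23 nl compound by pintool; 2 h RT incubation; reagents held at 4 deg C, protected from light.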
PLK1 PBD inh – qHTS for Inhibitors of PLK1-PDB (polo-like kinase 1 - polo-box domain): Primary Screen; Serine/threonine-protein kinase PLK1 (Homo sapiens), P53350; Plk1 PBD binding of FITC phosphopeptide, fluorescence polarization; Potency, µM, for the others: max response, negative = inhibition, hits mostly inhibitors; actives 2.8% (n = 360,000); AID 720504, 2013; further: potency means the concentration at half of the fitted maximal effect; series mostly up to about 57 µM; on the % scale 0 is the no-effect control and ±100 the full control effect; nearly all actives have a fitted effect of over 65% in size
Rango release inh – qHTS Assay for Inhibitors of RanGTP induced Rango (Ran-regulated importin-beta cargo) - Importin beta complex dissociation; Potency, µM (doses to about 46.1 µM), for inactives: top-dose activity change, negative = inhibition; actives 0.071% (n = 340,000); Biochemical FRET Rango-importin beta, RanGTP-induced dissociation; Snurportin-1 (Homo sapiens) + GTP-binding nuclear protein Ran (Homo sapiens) + Importin …; calls by dose curve; further: potency means the concentration at half of the fitted maximal effect; % of control where 0% means no effect; nearly all actives have a fitted effect of over 45% in size
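Rango/importin beta premix (0.1/0.25 uM final), PBS + 1 mM DTT + 0.02% Tween-20 + 0.1% BSA; cpd 5 min RT; FRET pre-read; + RanGTP-RCC1 (0.6 uM Ran, 2 mM GTP, 0.2 uM RCC1); 45 min RT; FRET post-read, ex 430, em 486/530 nm.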
GCN5L2 inh – qHTS Assay for Inhibitors of GCN5L2 | GCN5L2 HAT assay, ThioGlo1 CoA-SH fluorescence | Potency, µM (top dose mostly 58.9 µM), for the others: at the highest dose activity change, negative = inhibition, most hits filed as inhibitors | actives 0.21% (n = 390,000) | Histone acetyltransferase KAT2A (Homo sapiens), Q92830; further: potency means the concentration at half of the fitted maximal effect; on the % scale 0 is the no-effect control and ±100 the full control effect
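Enzyme at 20nM final was mixed with library compounds for 15 min at room temperature. Peptide H3(1-25) at 75uM, acetyl-CoA at 70uM and ThioGlo1 at 50uM were then added. Plates were read immediately and after 20 min (Ex340nm/Em540nm).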
PI5P4K alpha inh – qHTS for Inhibitors of phosphatidylinositol 5-phosphate 4-kinase (PI5P4K). Phosphatidylinositol 5-phosphate 4-kinase type-2 alpha (Homo sapiens), P48426. PI5P4Kalpha enzyme, ADP-Glo luminescence, 60 min; stronger effect = lower value. max response, %. actives 1.2% (n = 330,000). AID 652105, 2013; active means max response of -50% or lower; inconclusive means between -30% and -50%; inactive means -30% or higher; further: value at the top dose of about 77 µM; on the % scale 0 is the no-effect control and ±100 the full control effect
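Compounds were pin-transferred onto PI5P4Kalpha and substrate in HEPES pH 7.4 buffer with EGTA, CHAPS and 5% DMSO. ATP (5 microM final) started the reaction, which ran 60 minutes at room temperature before ADP-Glo detection.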
Rango complex inh – qHTS Assay for Inhibitors of Rango (Ran-regulated importin-beta cargo) - Importin beta complex formation; Importin subunit beta-1 (Homo sapiens), Q14974; Rango CFP/YFP FRET sensor + importin beta, 45 min; Potency, µM (doses to about 92.2 µM), for inactives: at the highest dose inhibition of complex formation; actives 0.031% (n = 340,000); AID 540263, 2011; calls by dose curve;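 further: potency means the concentration at half of the fitted maximal effect; 0% = DMSO wells and 100% = buffer wells lacking importin beta; nearly all actives have a fitted effect of over 15% in size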
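FRET biosensor Rango (snurportin 1 IBB between N-terminal EYFP and C-terminal Cerulean), 50 nM in PBS/1 mM DTT/0.02% Tween-20/0.1% BSA, preincubated 5 min RT with compound; 0.125 microM importin beta added, 45 min RT, CFP/YFP FRET ratio read.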
Numbers without * were called inactive; ? = inconclusive; nt = not tested or not shown; ! = not active in a repeat; [ ] = dose if it differs, or a comment. Rows were chosen to be rich in hits. Some 3.6% of all compounds tested hit in one or more screens of this group. Unless noted, the call rests on the fitted dose curve; in most records, active means well fitted curve in the direction sought with a large enough effect; inconclusive means small, poorly fitted or top-dose-only effect, or another doubt; inactive means no such curve, though single readings can be large; an effect the other way counts as inactive or inconclusive.

SMILES	VDR inhibitor	PLK1 PBD inh	Rango release inh	GCN5L2 inh	PI5P4K alpha inh	Rango complex inh
S=C=NCc1ccccc1	40µM*	nt	nt	5%	nt	nt
c1ccc2c(c1)c1cc[n+]2CCCCC[n+]2ccc(c3ccccc32)NCCCCCN1	6%	nt	nt	0%	nt	nt
O=C(c1ccccc1)c1cn(CC(=O)N2CCOCC2)c2ccccc12	-1%	24µM*	-2%	2%	?	-3%
O=C1NC(=S)N(c2ccc(Br)cc2)C(=O)/C1=C/N1CCN(C(=O)c2ccco2)CC1	?	?	-19%	-3%	?	?
O=C(Oc1ccccc1)N1CCC2(CCN(Cc3nccs3)CC2)CC1	8%	nt	nt	-1%	nt	nt
CCCC(=O)O[C@@H]1[C@@H](C)[C@@]2(O)[C@@H](C=C(CO)C[C@@]3(O)C(=O)C(C)=C[C@@H]23)[C@@H]2C(C)(C)[C@]12OC(=O)CCC	11%	nt	nt	43%	nt	nt
c1ccc(N2CCCC3(CCNCC3)C2)cc1	?	nt	nt	2%	nt	nt
C=C(C)C(=O)CP(=O)(OCC)OCC	-7%	nt	nt	nt	nt	nt
CN1C(=O)C(=Cc2ccc(N3CCCCCC3)cc2)C(=O)N(C)C1=O	3%	1.5µM*	-13%	-2%	-11	?
COc1ccc(C#Cc2ccc3c(c2)O[C@H](CN(C)C(C)=O)[C@H](C)CN([C@@H](C)CO)S3(=O)=O)cc1	nt	24µM*	nt	nt	-12	nt
Oc1ccc2c(c1)[C@@]13CCCCC1[C@@H](C2)N(CC1CCC1)CC3 (stereo not given in full)	-2%	nt	nt	-15%	nt	nt
CCCCCn1c(SCCCC)nc2c1c(=O)[nH]c(=O)n2C	?	27µM*	-17%	-5%	-15	1%
Cc1cc(/C=C2/C(=O)NC(=O)N(c3ccc(Br)cc3)C2=O)c(C)n1C	23%	-6%	?	-10%	-15	?
O=c1[nH]c(O)c(/C=C2\C=Nc3ccc(OCc4ccccc4)cc32)c(=O)[nH]1	-29%	24µM*	?	-4%	-28	23%
O=C(O)Cn1cc(/C=C2\C(=O)NC(=O)N(c3ccc(F)cc3)C2=O)c2ccccc21	nt	nt	nt	-9%	nt	nt
CNC[C@H](O)c1ccc(OC(=O)C(C)(C)C)c(OC(=O)C(C)(C)C)c1	9%	nt	nt	?	nt	nt
Cc1[nH]c(=S)c(C#N)c2c1CCCC2	?	27µM*	24%	-2%	-28	1%
Cn1cccc1/C=C1/C(=O)NC(=O)N(C(C)(C)C)C1=O	-6%	-10%	-9%	1%	0	?
COC(=O)[C@]1(C)CC[C@@]2(C)CC[C@@]3(C)C4=CCc5c(cc(O)c(O)c5C)[C@]4(C)CC[C@@]3(C)C2C1 (stereo not given in full)	28µM*	nt	nt	-14%	nt	nt
O=C1NC(=O)C(=Cc2ccc(Oc3ccc([N+](=O)[O-])cc3)cc2)C(=O)N1	32µM*	3µM*	4%	11%	-58*	0%
NC1C=CC=C(C(=O)O)C1 (stereo not given)	-12%	-6%	2%	?	-7	-5%
CCC1(C)CC(C(N)=S)CCO1 (stereo not given)	20µM*	2.1µM*	-1%	?	-8	-5%
CCC1COC(Cn2cncn2)(c2ccc(Cl)cc2Cl)O1 (stereo not given)	-13%	nt	nt	18%	nt	nt
COC(=O)C(O)(c1ccc(NC(=S)NC(=O)c2ccc(Cl)cc2Cl)c(C)c1)C(F)(F)F (stereo not given)	?	21µM*	13%	-5%	-12	0%
COc1ccccc1N1C(=O)NC(=O)/C(=C/c2ccc3c4c(cccc24)CC3)C1=O	50µM*	7.5µM*	4%	-32%	-58*	-2%
SMILES	VDR inhibitor	PLK1 PBD inh	Rango release inh	GCN5L2 inh	PI5P4K alpha inh	Rango complex inh
O=C1C=Cc2ccccc2C1=O	nt	nt	nt	28µM*	nt	nt
CC(C)(C)C(O)C(Cc1ccc(Cl)cc1Cl)n1cncn1 (stereo not given)	9%	nt	nt	0%	nt	nt
c1cc2cc(c1)C[n+]1ccc(c3ccccc31)NCc1ccc(cc1)CNc1cc[n+](c3ccccc13)C2	-6%	nt	nt	12%	nt	nt
Cc1cc(/C=C2\C(=O)NC(=O)N(c3ccc(Cl)cc3)C2=O)c(C)n1-c1cccc(C(=O)O)c1	8%	27µM*	-27%	-23%	?	?
CCOP(=S)(OCC)Oc1cc(C)oc(=O)c1	79µM*	30µM*	12%	?	-13	-3%
COCCN1C(=O)NC(=O)/C(=C\c2ccc(F)cc2)C1=O	-18%	13µM*	1%	-5%	-24	0%
CCOP(=S)(OCC)Oc1cc(C)oc(=O)c1Cl	28µM*	4.7µM*	3%	?	-24	4%
CC[C@@H]1/C=C/C=C/C[C@H](C)[C@@H](O)[C@](C)(O)C(=O)[C@H](C)[C@@H](O)[C@H](C)C(=O)[C@H](C)[C@@H](O)[C@H](C)/C=C/C(=O)O[C@H]2[C@@H](C)[C@@H](CC1)O[C@@]1(CC[C@@H](C)[C@@H](C[C@H](C)O)O1)[C@@H]2C	?	nt	nt	-15%	nt	nt
COc1ccc(OC(=O)N(C)C[C@H]2OCc3cnnn3CCCC(=O)N([C@@H](C)CO)C[C@H]2C)cc1	nt	-7%	nt	nt	-1	nt
CC(C)[C@H](NC(=O)[C@H](CCC(=O)O)NC(=O)[C@H](Cc1ccccc1)NC(=O)[C@H](C)NC(=O)[C@@H](N)Cc1ccc(O)cc1)C(=O)N[C@H](C(=O)NCC(N)=O)C(C)C	-3%	nt	nt	5%	nt	nt
Cc1ccc(N2C(=O)/C(=C/N3CCN(C(=O)c4ccco4)CC3)C(=O)NC2=S)cc1C	-11%	24µM*	-2%	32%	-27	0%
CCC(CC)c1nnc(NC(=O)CC(C)c2ccccc2)s1 (stereo not given)	-1%	?	-15%	1%	-3	3%
CC1=C[C@@H]2c3cccc4[nH]cc(c34)C[C@H]2N(C)C1	50µM*!	?	?	25%	3	?
Cc1cccc(OCCn2c(=O)oc3ccc(C)cc32)c1	6%	-9%	-6%	?	9	1%
CCN(CC)C(=O)N[C@@H]1C[C@H]2c3cccc4[nH]cc(c34)C[C@@H]2N(C)C1	3%	nt	nt	0%[21.4 µM]	nt	nt
